Results taken from PMC12136788.
Over roughly 24,000 sequences, “enrichment r” has its median near 0.99; the highest 2% begin near 3.7. Shown is part of a subset that was picked to be rich in the highest values.

B1: 113942580_113943501_80_5pUTR_ENSG00000119927_ENST00000348367|human|control|control (ssRNA)
RNA: GGGAGUUCUACAGUCCGACGAUCAUAAAACUUCAGGACUCAGCUAUCAGUUUCGGGUGCAGAAUGUCCAUACAACAGGGGAGCCGCUGCUGCCCUAGCAGCUCCAGCUUCGGCUGCUGCAGAAGCCCGCACUUCCAGUCCCGGCAACAGAGGAUUGAGCAUCA
B2: chr7:65419240:65419241:+_ENSG00000196715_ENST00000360768|hu_mus|motif|central (ssRNA)
RNA: GGGAGUUCUACAGUCCGACGAUCGCUGGCCAUCAGUCUUCCUUAGGCUGCAGCUGUCGCUUCCAGGCCUCAUUCAAAUAAACGGGUCGUUUGUAAUUGAUGAUGAGGAGGAGGAAGUUCAGCACAUAUGUGGUGACGCAGAUGCAACAGAGGAUUGAGCAUCA
B3: chr11:107358869:107358870:+_ENSMUSG00000020720_ENSMUST00000021063|mus_hu|FALSE|FALSE (ssRNA)
RNA: GGGAGUUCUACAGUCCGACGAUCCUCUGGAAGUUGAUAAUUCCUGCUAAUCUGUCUACUUUAGCAAAGAUGGUCUUGUUAACUACUAGAUUUGAGAGAAAGGCUUCGGACUCAUCAACAGAUAGAUCCAGAAGCUGUGCCAUCCAACAGAGGAUUGAGCAUCA
B4: chr3:55808730:55808731:-_ENSMUSG00000027799_ENSMUST00000029374|mus_mus|FALSE|FALSE (ssRNA)
RNA: GGGAGUUCUACAGUCCGACGAUCUGACGUCGUAUGAAUUCUGAAGUCUUUCUCUUCCAUUAUGCUUGAUGUGCACGUUAACUCUACACUCGCAGUCAUGUGAGCAAGCAACCCAAGAUCAUCACUGACACCAAGAUGUACUUGCAACAGAGGAUUGAGCAUCA
B5: 75313438_75313660_4053_CDS_ENSMUSG00000020850_ENSMUST00000102510|mouse|control|control (ssRNA)
RNA: GGGAGUUCUACAGUCCGACGAUCCUUGGACCACCUGAGGUCAGACUGGGGGAUAAGCACAUGGCCCAUCGAGAGCAUGCCAAGCCCACCCAGCUCCUUAGGGGUGUAGAAUACAACAGGCGGGAACCGGCUAGGCAUCUUGGACAACAGAGGAUUGAGCAUCA
B6: chr6:117881578:117881579:-_ENSG00000047932_ENST00000052569|hu_mus|FALSE|FALSE (ssRNA)
RNA: GGGAGUUCUACAGUCCGACGAUCCUUUAAUGUAGAAUAUGUCAUUUUUAUUUACAGGCUAAUUAAGAAUAUGAAACUCAACUAGAUAUAAUACAAUUAUCAUAAAUCCCCUUAUAUGUAAAUUAAUAUAUUUUUUGUUUUAAACAACAGAGGAUUGAGCAUCA
B7: chr4:95690885:95690886:+_ENSMUSG00000028572_ENSMUST00000156910|mus_mus|mus_mus_mus_hu_False|78_98 (ssRNA)
RNA: GGGAGUUCUACAGUCCGACGAUCUUUAGAAAAUGUUAAUGUUAAAUCUAAAAUAUUGUAAUUUUAAUAUUUUAUUUUACCAGAAGUCACAGGCAAGCAGACACUACAAGAAUAUAUGAAAAUGAAACUCAACAAUAUAACUGUCAACAGAGGAUUGAGCAUCA
B8: chr19:15271055:15271056:-_ENSG00000074181_ENST00000263388|hu_hu|FALSE|FALSE (ssRNA)
RNA: GGGAGUUCUACAGUCCGACGAUCCAUAUAUAUAUUUUGUAAAAAAUAAUAAUAAUAAGUUUGUUUAAAUGAAUUUGUUUCUAUACAAAAUGUAAAAAAAAAAAGAAAAAUAAAAAUAAUAAUAAUUCAUUCAUGUCAGAGUGUCAACAGAGGAUUGAGCAUCA
B9: chr10:123500321:123500322:-_ENSG00000107669_ENST00000369043|hu_hu|motif|central (ssRNA)
RNA: GGGAGUUCUACAGUCCGACGAUCACGUUAAGAAACUACACACAACAAAUAUUUGCAAAAUGAAUGAAAAAUAGGAUAAAGCGGUUUAAAAGUCAACAUAGUAAUAUUUAUCUAAAUAAUUUUAAUCAAAUGUACAACAUAUUUCAACAGAGGAUUGAGCAUCA
B10: chr19:46159329:46159330:+_ENSMUSG00000015176_ENSMUST00000165017|mus_hu|FALSE|FALSE (ssRNA)
RNA: GGGAGUUCUACAGUCCGACGAUCGGUCAAGUUGUCAAAAAAUGUCUUUCAACAGUAGAAAAGUUUGCUUUCAAAUUAAAAAACAAAGCACGUAUUGCAAACAUCGUGUAAUGAUAAAAUUACAGAAAAAAAUAUAUUCAGAAUCAACAGAGGAUUGAGCAUCA
B11: chr19:53454881:53454882:-_ENSMUSG00000025024_ENSMUST00000025997|mus_mus|motif|central (ssRNA)
RNA: GGGAGUUCUACAGUCCGACGAUCGUUUCAUUCUACCAAAGCCAAACAAUGACAACAAUGUAUCUUCCUUACUCAGCAUCGGAGCAAUCAGUUACCUUUAGAAAAAUACAAGGAUAAAAAGGAGAGUGUAAAGUAAAGCCCUGCCAACAGAGGAUUGAGCAUCA
B12: 207631549_207631669_399_CDS_ENSG00000118246_ENST00000403094|human|control|control (ssRNA)
RNA: GGGAGUUCUACAGUCCGACGAUCAAAAAUGAAUGCAUCCUGAAAGAGAUAUCUAAUGAUAUCAGUUGAUUGCAUUCUGUUAUGAAAGUUAUUUAAAAUGUUCCAGUUUGAAUGAACUAUUUUUGGUUUGCAAAGUCCCAAACACAACAGAGGAUUGAGCAUCA
B13: chr4:125586161:125586162:-_ENSG00000151458_ENST00000504087|hu_mus|FALSE|FALSE (ssRNA)
RNA: GGGAGUUCUACAGUCCGACGAUCCACGACGUCCUAAACAGUUGAUUUACAAAAUUUAAAUAUUUGAAUUUCAAAAAUAGCCAUUUAUUAUUAUUUUUUUAUUUGUGGGACCGUUUCUUAUCUUUGUAAUAGAGAAGUCAUUGUCAACAGAGGAUUGAGCAUCA
B14: 186301657_186302230_1024_CDS_ENSG00000090520_ENST00000265028|human|control|control (ssRNA)
RNA: GGGAGUUCUACAGUCCGACGAUCGGAAAUAUGUACCUUGUGACCAUCCAAGUGAGUAAUAUCCAUCUCAAAGCCAACCAGUGACUCAACUAAUGAGAUUGUCACAUUUGUGUACAAAUCAUCUCCUCUCCUUUCAAAUAUUGGCAACAGAGGAUUGAGCAUCA

What follows are binders tested against T1, UNK ZnF1-3 (human, UniProt Q9C0B0 31-174) (assay: nsRBNS (natural sequence RNA bind-n-seq); RBNS binding buffer (assumed for nsRBNS): 25 mM Tris pH 7.5, 150 mM KCl, 3 mM MgCl2, 0.01% Triton X-100, 500 ug/ml BSA, 20 U/ml SUPERase-In, 4 C; UNK is unkempt and MSI1 is Musashi-1; names of the RNAs are library labels; protein concentration not given here; high values mean tight binding).
T1 sequence: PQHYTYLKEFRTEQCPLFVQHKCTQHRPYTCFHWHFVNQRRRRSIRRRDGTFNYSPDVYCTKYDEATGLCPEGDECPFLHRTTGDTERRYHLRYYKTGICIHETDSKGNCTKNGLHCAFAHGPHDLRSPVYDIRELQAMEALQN

Binder	binding signal
B1	1.22 enrichment R
B2	1.01 enrichment R
B3	3.65 enrichment R
B4	0.64 enrichment R
B5	0.919 enrichment R
B6	4.33 enrichment R
B7	3.29 enrichment R
B8	9.9 enrichment R
B9	6.73 enrichment R
B10	6.25 enrichment R
B11	1.52 enrichment R
B12	0.397 enrichment R
B13	3.35 enrichment R
B14	0.986 enrichment R
